Laboratory results reported in PubChem BioAssay (EPA / NIEHS).
Inconclusive results are not listed. The source made the active and inactive calls. Rule for the calls: active = hit-call score of the fitted dose curve at least 0.9, where 1 is the maximum; inconclusive = response in the unintended direction; inactive = score below 0.9.

What was measured:
[1] = target: rat CYP2C12, Cyp2c12 (gene 25011) (UniProt P11510); experiment: NVS_ADME_rCYP2C12: NovaScreen (NVS) CYP450-related Enzyme Activity (ADME) Assay for rat CYP2C12 (AID 2283119)
Procedure, shortened: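 Fluorescent-substrate turnover by recombinant rat CYP2C12, measured at 0.5 h, normalized to acetonitrile vehicle. Chemicals screened first at a single 10 uM concentration in duplicate, with concentration series for actives.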

rat CYP2C6, gene 293989 = experiment: NVS_ADME_rCYP2C6: NovaScreen (NVS) CYP450-related Enzyme Activity (ADME) Assay for rat CYP2C6 (AID 2283120)
Procedure, shortened: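 Compounds first tested in duplicate at 10 uM, hits (e.g. 30% inhibition) re-run in singleton dose series to a 20 uM top concentration. Enzyme activity of recombinant rat CYP2C6 measured via fluorescent substrate turnover after 1 h; acetonitrile baseline.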

[2] = target: rat CYP2C13, Cyp2c13 (gene 171521) (UniProt P20814); experiment: NVS_ADME_rCYP2C13: NovaScreen (NVS) CYP450-related Enzyme Activity (ADME) Assay for rat CYP2C13 (AID 2283121)
Procedure, shortened: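 Inhibition is read as decreased fluorescent product formation, referenced to acetonitrile vehicle. Cell-free recombinant rat Cyp2c13 reaction ran 0.75 hour; compounds first at 10 uM in duplicate, then concentration series for actives.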

[3] = target: rat CYP2D1, Cyp2d1 (gene 266684) (UniProt P10633); experiment: NVS_ADME_rCYP2D1: NovaScreen (NVS) CYP450-related Enzyme Activity (ADME) Assay for rat CYP2D1 (AID 2283122)
Procedure, shortened: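 Rat CYP2D1 enzyme activity measured by fluorescence intensity in a cell-free format, 0.75 h post-dosing, acetonitrile as negative control. Screening at 10 uM in duplicate, with actives followed in concentration series up to 20 uM.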

[4] = target: rat CYP2D2, Cyp2d26 (gene 25053) (UniProt P10634); experiment: NVS_ADME_rCYP2D2: NovaScreen (NVS) CYP450-related Enzyme Activity (ADME) Assay for rat CYP2D2 (AID 2283124)
Procedure, shortened: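 Single-concentration duplicate testing at 10 uM, followed by concentration-response (top 20 uM) for chemicals passing threshold. Enzyme activity of the recombinant rat isoform measured by fluorescence after 0.75 h, acetonitrile as baseline.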

rat CYP3A1, gene 25642 = experiment: NVS_ADME_rCYP3A1: NovaScreen (NVS) CYP450-related Enzyme Activity (ADME) Assay for rat CYP3A1 (AID 2283126)
Procedure, shortened: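 Compounds went first at 10 uM duplicate, then to series with 20 uM maximum. Fluorescence from substrate turnover by the recombinant enzyme was measured 0.5 h post-dosing, inhibition scored against acetonitrile vehicle.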

[5] = target: human Caspase 4 (CASP4), CASP4 (gene 837) (UniProt P49662); experiment: NVS_ENZ_hCASP4: NovaScreen (NVS) Enzymatic Assay for human Caspase 4 (CASP4) (AID 2283143)
Procedure, shortened: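 Compounds were first tested in duplicate at 25 uM, and hits were titrated singly to a 50 uM maximum. Recombinant protease from E. coli was read by fluorescence 2 h post-dose, and activity loss was fitted against the DMSO baseline.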

Caspase-1 (Homo sapiens) = Caspase-1 (Homo sapiens) (UniProt P29466); experiment: NVS_ENZ_hCASP1: NovaScreen (NVS) Enzymatic Assay for human Caspase 1 (CASP1) (AID 2283132)
Procedure, shortened: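 Compounds were first tested in duplicate at 25 uM, with follow-up concentration series up to 50 uM. The bacterially expressed enzyme was read by fluorescence at 1 h post-dosing. Signal loss versus DMSO baseline indicates reduced enzyme activity.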

[6] = target: rat CYP1A2, Cyp1a2 (gene 24297) (UniProt P04799); experiment: NVS_ADME_rCYP1A2: NovaScreen (NVS) CYP450-related Enzyme Activity (ADME) Assay for rat CYP1A2 (AID 2283115)
Procedure, shortened: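 Primary testing ran in duplicate at 10 uM, with actives re-tested across concentration series. Fluorescence intensity from substrate turnover by recombinant protein, measured 1 hour post-dosing, with signal loss scored against acetonitrile vehicle.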

[7] = target: human Acetylcholinesterase (AChE), ACHE (gene 43) (UniProt P22303); experiment: NVS_ENZ_hAChE: NovaScreen (NVS) Enzymatic Assay for human Acetylcholinesterase (AChE) (AID 2283129)
Procedure, shortened: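 Actives from a duplicate single-point screen (25 uM) were followed up in concentration series. Enzyme activity read by absorbance (colorimetric) 0.33 hour after dosing, cell-free, normalized to DMSO, with loss of signal scored.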

Caspase-3 (Homo sapiens) = Caspase-3 (Homo sapiens) (UniProt P42574); experiment: NVS_ENZ_hCASP3: NovaScreen (NVS) Enzymatic Assay for human Caspase 3 (CASP3) (AID 2283139)
Procedure, shortened: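 Single-concentration screening at 25 uM in duplicate, with concentration-response follow-up to a 50 uM maximum for chemicals passing the threshold. Caspase-3 (human, E. coli-expressed) activity was read as substrate fluorescence after 1 h, with loss of signal relative to DMSO.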

[8] = target: human Caspase 2 (CASP2), CASP2 (gene 835) (UniProt P42575); experiment: NVS_ENZ_hCASP2: NovaScreen (NVS) Enzymatic Assay for human Caspase 2 (CASP2) (AID 2283135)
Procedure, shortened: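 Single-point duplicate testing at 25 uM preceded concentration series topping at 50 uM. Activity of the recombinant E. coli-derived protease was followed by fluorescent substrate cleavage 1 h post-dosing, relative to DMSO.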

[9] = target: human Caspase 8 (CASP8), CASP8 (gene 841) (UniProt Q14790); experiment: NVS_ENZ_hCASP8: NovaScreen (NVS) Enzymatic Assay for human Caspase 8 (CASP8) (AID 2283146)
Procedure, shortened: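 The primary screen tested compounds in duplicate at a single 25 uM concentration, with actives followed up in concentration series. Activity of recombinant (E. coli) protease was measured by fluorescence 1 h post-dose, as signal loss against DMSO.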

[10] = target: human Casein Kinase 2- alpha 2 beta 2 (CK2a2b2), CSNK2A1 (gene 1457) (UniProt P68400); experiment: NVS_ENZ_hCK2a2b2: NovaScreen (NVS) Enzymatic Assay for human Casein Kinase 2- alpha 2 beta 2 (CK2a2b2) (AID 2283147)
Procedure, shortened: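 Compounds were first screened in duplicate at 25 uM, and those passing the threshold were re-tested in concentration series up to a 50 uM maximum. Kinase activity of recombinant human CK2 α2β2 was measured 1 h after dosing by fluorescent substrate/product mobility-shift separation.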

[11] = target: human Beta-secretase (BACE), BACE1 (gene 23621) (UniProt P56817); experiment: NVS_ENZ_hBACE: NovaScreen (NVS) Enzymatic Assay for human Beta-secretase (BACE) (AID 2283140);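 note: hits are inhibitors that reduce fluorescent substrate signal versus DMSO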
Procedure, shortened: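 Fluorescence intensity read-out of protease activity defines this endpoint; signal loss relative to DMSO baseline marks inhibition. Recombinant enzyme from SF9 cells, cell-free format, 1 h exposure. Single-concentration duplicate screen (25 uM) precedes concentration-series follow-up.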

[12] = target: human AKT serine/threonine Kinase 1 (AKT1), AKT1 (gene 207) (UniProt P31749); experiment: NVS_ENZ_hAKT1: NovaScreen (NVS) Enzymatic Assay for human AKT serine/threonine Kinase 1 (AKT1) (AID 2283138)
Procedure, shortened: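 Compounds were first tested in duplicate at 25 uM, and those passing a threshold such as 30% inhibition were run in concentration-response to a maximum of 50 uM. Enzyme activity was measured after 1 h by fluorescence following substrate/product mobility-shift separation.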

[13] = target: human AKT serine/threonine Kinase 2 (AKT2), AKT2 (gene 208) (UniProt P31751); experiment: NVS_ENZ_hAKT2: NovaScreen (NVS) Enzymatic Assay for human AKT serine/threonine Kinase 2 (AKT2) (AID 2283141)
Procedure, shortened: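 Cell-free fluorescence/electrophoretic mobility shift readout of recombinant human AKT2 activity, 1 h after chemical dosing. Duplicate primary screen at 25 uM, then singleton concentration-response up to 50 uM; loss of signal versus DMSO baseline.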

rat CYP2D1, Cyp2d1 (gene 266684), sequence (P10633 whole entry, looked up): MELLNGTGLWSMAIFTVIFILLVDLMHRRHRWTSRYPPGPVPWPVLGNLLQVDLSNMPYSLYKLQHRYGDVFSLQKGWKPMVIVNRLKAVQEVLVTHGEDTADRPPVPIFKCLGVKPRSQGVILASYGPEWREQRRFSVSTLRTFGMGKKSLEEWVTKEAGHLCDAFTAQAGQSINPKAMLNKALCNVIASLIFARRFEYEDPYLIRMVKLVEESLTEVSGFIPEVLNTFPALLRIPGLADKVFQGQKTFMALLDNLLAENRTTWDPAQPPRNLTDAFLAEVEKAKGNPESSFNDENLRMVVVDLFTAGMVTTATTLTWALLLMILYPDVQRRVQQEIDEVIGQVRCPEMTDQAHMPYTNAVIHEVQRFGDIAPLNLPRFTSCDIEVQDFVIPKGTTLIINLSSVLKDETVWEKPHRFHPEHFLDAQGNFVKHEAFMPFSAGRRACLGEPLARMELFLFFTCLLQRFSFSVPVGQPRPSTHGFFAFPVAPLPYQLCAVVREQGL
rat CYP2C12, Cyp2c12 (gene 25011), sequence (P11510 whole entry, looked up): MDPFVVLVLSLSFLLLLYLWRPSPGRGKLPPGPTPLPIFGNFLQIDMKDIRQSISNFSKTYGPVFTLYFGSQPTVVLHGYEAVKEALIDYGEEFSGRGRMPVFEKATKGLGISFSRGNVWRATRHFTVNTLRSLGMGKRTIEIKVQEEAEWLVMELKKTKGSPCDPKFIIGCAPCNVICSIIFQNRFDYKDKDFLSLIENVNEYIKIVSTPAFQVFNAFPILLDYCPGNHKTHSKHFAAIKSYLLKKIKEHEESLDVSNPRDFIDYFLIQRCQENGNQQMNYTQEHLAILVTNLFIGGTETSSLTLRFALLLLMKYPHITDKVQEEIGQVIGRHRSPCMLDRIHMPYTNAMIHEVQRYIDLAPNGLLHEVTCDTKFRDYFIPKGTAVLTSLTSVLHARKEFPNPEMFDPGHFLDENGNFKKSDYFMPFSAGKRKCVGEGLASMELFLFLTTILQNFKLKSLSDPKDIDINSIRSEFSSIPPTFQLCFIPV
rat CYP2D2, Cyp2d26 (gene 25053), sequence (P10634 whole entry, looked up, canonical isoform): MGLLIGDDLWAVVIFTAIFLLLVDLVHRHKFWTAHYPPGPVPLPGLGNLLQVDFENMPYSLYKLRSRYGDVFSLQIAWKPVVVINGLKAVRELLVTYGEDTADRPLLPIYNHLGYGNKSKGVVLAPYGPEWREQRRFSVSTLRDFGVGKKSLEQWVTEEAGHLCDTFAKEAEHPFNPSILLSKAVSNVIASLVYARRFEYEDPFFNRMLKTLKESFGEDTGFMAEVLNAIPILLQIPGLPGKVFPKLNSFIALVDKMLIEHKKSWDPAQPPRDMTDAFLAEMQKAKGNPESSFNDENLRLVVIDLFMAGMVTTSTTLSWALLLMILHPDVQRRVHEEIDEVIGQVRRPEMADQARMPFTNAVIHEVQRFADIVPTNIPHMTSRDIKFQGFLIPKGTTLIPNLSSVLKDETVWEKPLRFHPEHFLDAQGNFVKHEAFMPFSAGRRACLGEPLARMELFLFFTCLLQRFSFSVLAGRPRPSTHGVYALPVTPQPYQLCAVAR
rat CYP2C13, Cyp2c13 (gene 171521), sequence (P20814 whole entry, looked up): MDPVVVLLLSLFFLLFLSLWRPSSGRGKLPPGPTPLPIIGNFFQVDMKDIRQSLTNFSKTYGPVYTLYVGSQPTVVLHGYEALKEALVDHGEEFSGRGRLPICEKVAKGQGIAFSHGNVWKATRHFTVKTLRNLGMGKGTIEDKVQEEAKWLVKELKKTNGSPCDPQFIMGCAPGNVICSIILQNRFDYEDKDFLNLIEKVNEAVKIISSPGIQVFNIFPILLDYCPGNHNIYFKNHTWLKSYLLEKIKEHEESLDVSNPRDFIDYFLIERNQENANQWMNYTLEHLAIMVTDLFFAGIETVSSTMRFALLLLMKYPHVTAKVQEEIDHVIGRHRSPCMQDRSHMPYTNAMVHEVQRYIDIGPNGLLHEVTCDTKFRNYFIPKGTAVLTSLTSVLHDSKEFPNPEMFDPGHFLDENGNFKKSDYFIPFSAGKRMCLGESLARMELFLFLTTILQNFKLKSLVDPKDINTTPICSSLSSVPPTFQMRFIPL
Caspase-1 (Homo sapiens), sequence (P29466 whole entry, looked up): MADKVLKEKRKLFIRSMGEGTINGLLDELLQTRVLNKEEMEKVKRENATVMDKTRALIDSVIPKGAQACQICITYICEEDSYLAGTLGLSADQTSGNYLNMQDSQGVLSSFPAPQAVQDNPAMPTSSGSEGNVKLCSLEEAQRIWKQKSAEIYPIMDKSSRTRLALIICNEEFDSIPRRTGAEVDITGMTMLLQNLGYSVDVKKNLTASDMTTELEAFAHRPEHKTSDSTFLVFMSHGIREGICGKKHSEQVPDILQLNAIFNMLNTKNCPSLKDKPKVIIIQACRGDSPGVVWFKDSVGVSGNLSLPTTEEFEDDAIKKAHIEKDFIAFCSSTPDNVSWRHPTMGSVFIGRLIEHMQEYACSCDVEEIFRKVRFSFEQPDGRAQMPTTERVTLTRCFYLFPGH
human Casein Kinase 2- alpha 2 beta 2 (CK2a2b2), CSNK2A1 (gene 1457), sequence (P68400 whole entry, looked up): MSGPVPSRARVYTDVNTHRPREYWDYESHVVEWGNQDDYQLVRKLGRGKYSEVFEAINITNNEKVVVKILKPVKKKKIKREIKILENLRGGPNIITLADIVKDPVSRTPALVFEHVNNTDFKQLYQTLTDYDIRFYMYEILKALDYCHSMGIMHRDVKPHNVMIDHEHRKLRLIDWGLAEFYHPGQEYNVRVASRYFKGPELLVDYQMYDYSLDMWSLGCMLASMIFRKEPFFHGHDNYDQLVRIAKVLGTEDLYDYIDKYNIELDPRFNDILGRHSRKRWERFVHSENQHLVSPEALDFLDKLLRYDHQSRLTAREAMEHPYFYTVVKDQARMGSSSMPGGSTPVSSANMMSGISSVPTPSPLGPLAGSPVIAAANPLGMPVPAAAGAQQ
human AKT serine/threonine Kinase 2 (AKT2), AKT2 (gene 208), sequence (P31751 whole entry, looked up): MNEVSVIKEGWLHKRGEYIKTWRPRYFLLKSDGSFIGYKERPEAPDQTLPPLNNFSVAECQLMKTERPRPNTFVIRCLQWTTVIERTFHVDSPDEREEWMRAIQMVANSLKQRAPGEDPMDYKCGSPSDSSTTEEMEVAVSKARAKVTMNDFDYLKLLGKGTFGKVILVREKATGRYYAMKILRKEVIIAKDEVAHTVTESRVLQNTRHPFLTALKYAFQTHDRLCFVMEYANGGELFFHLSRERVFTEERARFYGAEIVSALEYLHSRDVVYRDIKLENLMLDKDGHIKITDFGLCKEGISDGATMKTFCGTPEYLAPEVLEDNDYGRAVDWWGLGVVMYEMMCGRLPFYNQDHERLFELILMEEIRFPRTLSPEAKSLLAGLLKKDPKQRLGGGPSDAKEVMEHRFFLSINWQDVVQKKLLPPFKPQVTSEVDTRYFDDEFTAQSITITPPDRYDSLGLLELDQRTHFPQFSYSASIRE
human Caspase 8 (CASP8), CASP8 (gene 841), sequence (Q14790 whole entry, looked up): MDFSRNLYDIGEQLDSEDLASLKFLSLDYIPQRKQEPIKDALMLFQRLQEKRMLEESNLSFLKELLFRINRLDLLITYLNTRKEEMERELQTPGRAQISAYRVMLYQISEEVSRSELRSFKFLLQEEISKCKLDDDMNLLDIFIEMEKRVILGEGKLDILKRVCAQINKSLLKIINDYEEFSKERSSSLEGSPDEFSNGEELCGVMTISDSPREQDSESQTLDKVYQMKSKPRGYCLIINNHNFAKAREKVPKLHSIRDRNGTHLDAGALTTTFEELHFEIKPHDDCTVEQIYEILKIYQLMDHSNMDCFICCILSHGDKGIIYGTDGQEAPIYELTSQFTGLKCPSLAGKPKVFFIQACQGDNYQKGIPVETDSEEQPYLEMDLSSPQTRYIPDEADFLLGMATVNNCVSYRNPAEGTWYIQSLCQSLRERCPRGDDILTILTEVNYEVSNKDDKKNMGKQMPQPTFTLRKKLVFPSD
human AKT serine/threonine Kinase 1 (AKT1), AKT1 (gene 207), sequence (P31749 whole entry, looked up): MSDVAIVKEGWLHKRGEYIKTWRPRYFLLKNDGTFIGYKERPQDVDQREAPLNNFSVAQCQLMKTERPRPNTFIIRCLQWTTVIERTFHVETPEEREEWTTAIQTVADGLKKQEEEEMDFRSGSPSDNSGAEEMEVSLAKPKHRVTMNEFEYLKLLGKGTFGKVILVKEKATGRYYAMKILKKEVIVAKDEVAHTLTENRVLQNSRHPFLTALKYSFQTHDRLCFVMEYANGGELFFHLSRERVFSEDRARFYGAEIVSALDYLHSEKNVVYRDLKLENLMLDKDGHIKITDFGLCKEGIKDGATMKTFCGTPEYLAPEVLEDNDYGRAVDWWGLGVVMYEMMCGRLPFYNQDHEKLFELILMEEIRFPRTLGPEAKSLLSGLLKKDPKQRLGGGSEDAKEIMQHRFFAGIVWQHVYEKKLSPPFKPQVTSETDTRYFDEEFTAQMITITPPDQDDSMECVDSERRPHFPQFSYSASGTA
human Acetylcholinesterase (AChE), ACHE (gene 43), sequence (P22303 whole entry, looked up): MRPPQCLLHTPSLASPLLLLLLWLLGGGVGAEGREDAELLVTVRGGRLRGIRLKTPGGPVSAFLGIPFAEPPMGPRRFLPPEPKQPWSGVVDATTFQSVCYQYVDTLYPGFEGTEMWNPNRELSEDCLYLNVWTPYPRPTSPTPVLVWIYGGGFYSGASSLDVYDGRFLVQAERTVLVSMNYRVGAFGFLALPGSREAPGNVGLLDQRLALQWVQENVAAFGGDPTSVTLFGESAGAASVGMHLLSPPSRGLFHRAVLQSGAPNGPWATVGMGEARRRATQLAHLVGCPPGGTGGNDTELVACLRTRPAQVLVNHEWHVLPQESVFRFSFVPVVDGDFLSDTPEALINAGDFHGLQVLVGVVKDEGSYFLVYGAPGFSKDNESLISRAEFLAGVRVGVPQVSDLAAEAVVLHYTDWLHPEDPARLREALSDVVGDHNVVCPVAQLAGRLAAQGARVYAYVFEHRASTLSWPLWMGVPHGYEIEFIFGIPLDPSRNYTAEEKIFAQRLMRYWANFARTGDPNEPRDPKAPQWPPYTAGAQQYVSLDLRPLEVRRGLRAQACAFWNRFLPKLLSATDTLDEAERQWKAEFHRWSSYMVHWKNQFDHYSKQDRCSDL

CCCCC(O)(Cn1cncn1)c1ccc(Cl)cc1Cl (stereo unspecified)
AC50 [1]: 1580 nM (active) | AC50 (rat CYP2C6, gene 293989): 3590 nM (active) | AC50 [2]: 655 nM (active) | AC50 [3]: 951 nM (active) | AC50 [4]: 4090 nM (active) | AC50 (rat CYP3A1, gene 25642): 995 nM (active) | AC50 [5]: 9080 nM (active)

CCNP(=S)(OC)O/C(C)=C/C(=O)OC(C)C (stereo unspecified)
AC50 [1]: 10000 nM (active) | AC50 (rat CYP2C6, gene 293989): 151 nM (active) | AC50 [2]: 7310 nM (active) | AC50 [4]: 5410 nM (active) | AC50 (rat CYP3A1, gene 25642): 1930 nM (active) | outcome (Caspase-1 (Homo sapiens)): inactive

CO/N=C(/C1=NOCCO1)c1ccccc1Oc1ncnc(Oc2ccccc2Cl)c1F
AC50 (rat CYP2C6, gene 293989): 1740 nM (active) | AC50 (rat CYP3A1, gene 25642): 705 nM (active)

CC(C)NC(=O)N1CC(=O)N(c2cc(Cl)cc(Cl)c2)C1=O
outcome [6]: inactive | AC50 (rat CYP2C6, gene 293989): 2380 nM (active) | AC50 (rat CYP3A1, gene 25642): 2270 nM (active)

CCC(C)n1c(=O)[nH]c(C)c(Br)c1=O (stereo unspecified)
AC50 [3]: 3930 nM (active) | outcome [7]: inactive

Nc1cnn(-c2ccccc2)c(=O)c1Cl
AC50 [3]: 2370 nM (active) | AC50 (rat CYP3A1, gene 25642): 7350 nM (active)

CCOc1nc(C(Cl)(Cl)Cl)ns1
outcome (Caspase-3 (Homo sapiens)): inactive

COc1cc(OC)nc(NC(=O)NS(=O)(=O)c2ncccc2OCC(F)(F)F)n1
AC50 (rat CYP3A1, gene 25642): 5870 nM (active) | outcome (Caspase-1 (Homo sapiens)): inactive

CN/C(=N\[N+](=O)[O-])NCc1cnc(Cl)s1
outcome [8]: inactive

Nc1c(Cl)c(F)nc(OCC(=O)O)c1Cl
outcome [9]: inactive | AC50 [10]: 18800 nM (active)

Cc1c(COC(=O)[C@@H]2[C@H](/C=C(\Cl)C(F)(F)F)C2(C)C)cccc1-c1ccccc1
outcome [11]: inactive

N#Cc1c(Cl)cccc1Cl
outcome [12]: inactive

CS(=O)(=O)c1cc(C(F)(F)F)ccc1C(=O)c1cnoc1C1CC1
outcome [13]: inactive
